# Hits are enriched below; roughly 19% of the tested compounds scored in any of these assays.
# KB-V1 cytotox: kills drug-selected multidrug resistant KB-V1 cells | KB-V1 MDR cells viability, CellTiter-Glo, 72 h | Potency, µM (series often up to 46.1 µM), usual class: cytotoxic | actives 3.4% (n = 400,000); further: nearly all actives have a fitted effect of over 60% in size
#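 KB-V1 MDR subline cells in DMEM (phenol-red free, 10% FBS) exposed to compounds in qHTS concentration series for 72 h at 37 degrees C. Viability read by CellTiter-Glo luminescence; concentration-effect curves fitted after normalization and correction.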
# HT1080NT lethal: kills 2HG-producing HT-1080-NT fibrosarcoma cells | HT-1080-NT fibrosarcoma viability, CellTiter-Glo ATP luminescence, 48 h | Potency, µM (top dose mostly 46.1 µM), for inactives: top-dose activity, negative = less viability, hits mostly cytotoxic | actives 1.6% (n = 360,000) | AID 686970;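 further: NT is the 2HG producing partner of a matched IDH1 knockdown line; 0% = DMSO-treated cells and -100% = media-only wells without cells; nearly all actives have a fitted effect of over 55% in size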
#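 Luminescent CellTiter-Glo readout after 48 hours of compound exposure at 37 degrees C defined viability of HT-1080-NT cells. Activity was normalized to DMSO wells and cell-free media wells; concentration-response curves were fitted and assigned curve classes.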
# TDP1 cell noCPT: qHTS for Inhibitors of human tyrosyl-DNA phosphodiesterase 1 (TDP1): qHTS in cells in absence of CPT; DT40 Tdp1-/- hTDP1 cells, no CPT, ATP luminescence, 48 h; Potency, µM (doses to about 46.2 µM), inactives show at the top dose activity change, negative = growth inhibition, usual class: inhibitors; actives 15% (n = 420,000); AID 686978, 2013; further: nearly all actives have a fitted effect of over 55% in size
#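 DT40 Tdp1-/-;hTDP1 cells, no CPT (DMSO vehicle only), 400 cells/well; compounds pin-transferred; ≥48 hr, 37 °C; CellTiter-Glo 30 min RT dark, luminescence read.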
# KB-3-1 cytotox: kills parental KB-3-1 adenocarcinoma cells; KB-3-1 viability, CellTiter-Glo ATP luminescence, 72 h; Potency, µM (top dose mostly 46.1 µM), actives largely listed as cytotoxic; actives 1.4% (n = 400,000); AID 1347075; further: nearly all actives have a fitted effect of over 60% in size
#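 Here the drug-naive KB-3-1 line serves as comparator for MDR sub-line selectivity; cells received compound titrations, 72 h at 37 °C, then CellTiter-Glo readout.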
# HT1080 IDH1KD tx: toxicity to HT-1080 IDH1 knockdown cells (counter line) | HT-1080 IDH1 knockdown viability, ATP luminescence, 48 h | Potency, µM (titrated, usually from 46.1 µM), without a hit: at the top dose activity, negative = toxicity, most hits filed as cytotoxic | actives 2% (n = 360,000);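 further: 0% = DMSO wells and -100% = cell-free medium wells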
#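 Viability of IDH1-knockdown HT-1080 fibrosarcoma cells was assessed by CellTiter-Glo after 48 h at 37 °C with titrated compound; concentration-effect curves were classified by fit quality and response size.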
# DT40 TDP1 CPT: DT40-hTDP1 cell growth loss with CPT | actives 12% (n = 420,000) | Potency, µM (highest dose often 46.2 µM), for inactives: at the top dose activity change, negative = growth inhibition, hits mostly inhibitors | chicken DT40 Tdp1-/-;hTDP1 cells + 20 nM CPT, ATP luminescence, 48 h | AID 686979; further: nearly all actives have a fitted effect of over 55% in size
#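 Cell growth measured by CellTiter-Glo luminescence after a minimum 48 h, 37 C compound exposure with 20 nM CPT in Tdp1-knockout DT40 cells stably expressing hTDP1, seeded 400/well; qHTS titration format.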
# * hit, by the source's call; i = inactive; ? = inconclusive; / = no result shown; [ ] = another dose, or the depositor's remark. The call rests on the fitted dose curve; in most records, active means well fitted curve in the direction sought with a large enough effect; inconclusive means small, poorly fitted or top-dose-only effect, or another doubt; inactive means no such curve, though single readings can be large; an effect the other way counts as inactive or inconclusive. Unless noted, on the % scale 0 is the no-effect control and ±100 the full control effect; potency means the concentration at half of the fitted maximal effect.
SMILES,KB-V1 cytotox,HT1080NT lethal,TDP1 cell noCPT,KB-3-1 cytotox,HT1080 IDH1KD tx,DT40 TDP1 CPT
COc1cc(NC(=S)NC(C)(C)C)c(OC)cc1Cl,i,-1%,-17%,i,5%,?
COc1cc2c(cc1OC)CN(C(=O)c1ccc(-c3ccccc3)cc1)CC2,i,-2%,?,i,8%,?
CCCC(=O)NC(c1ccc(C(C)C)cc1)c1ccc2cccnc2c1O (stereo unspecified),?,-9%,2.3µM*,5.2µM*,?,5.2µM*
COCCNC(=O)COC(=O)/C=C/c1c(C)nn(Cc2ccc(Cl)cc2Cl)c1Cl,?,-27%,16µM*,?,?,15µM*
COc1ccccc1N1CCN(C(=O)c2ccc(COc3cccc4c3OC(C)(C)C4)cc2)CC1,?,-5%,16µM*,?,-1%,?
Cc1ccc(-n2ncc3c(NCc4ccc5c(c4)OCO5)ncnc32)c(C)c1,4.1µM*,-14%,?,?,-28%,?
O=C(CN1C=NS(=O)(=O)c2ccccc21)Nc1ccc(Br)cc1,?,/,?,i,/,2%
O=C(NCC1OCCc2ccccc21)c1cc(COc2c(F)cccc2F)on1 (stereo unspecified),i,-10%,16µM*,i,-9%,-9%
Cc1oc2ncn(C)c(=O)c2c1C(=O)N1CCN(c2cccc(C(F)(F)F)c2)CC1,i,/,-18%,i,/,-19%
Cc1c(CNCCc2ccc(S(N)(=O)=O)cc2)c(C(=O)O)c(C)n1Cc1ccc(Cl)cc1,i,/,?,i,/,-1%
CCN1CCN(Cc2c(O)ccc3c2O/C(=C\C=C\c2ccccc2OC)C3=O)CC1,i,?,18µM*,i,?,?
Cc1ccccc1NC(=O)c1c(NC(=O)C(F)(F)F)sc2c1CCCCC2,/,/,2.9µM*,/,/,3.7µM*
CO[C@H]1/C=C\O[C@@]2(C)Oc3c(C)c(O)c4c(O)c(c(C=NN5CCN(C6CCCC6)CC5)c(O)c4c3C2=O)NC(=O)C(C)=CC=C[C@H](C)[C@H](O)[C@@H](C)[C@@H](O)[C@@H](C)[C@H](OC(C)=O)[C@H]1C,i,/,3.2µM*,i,/,5.6µM*
c1ccc(Sc2cccc3ccccc23)c(CNC2=NCCN2)c1,i,-28%,12µM*,?,?,13µM*
CCOCCOC(=O)c1ccc2c(c1)N(Cc1ccccc1C#N)C(=O)c1ccccc1S2(=O)=O,i,/,?,i,/,?
CC(C)C(=O)NC(NC(=S)Nc1cccc2cccnc12)C(Cl)(Cl)Cl (stereo unspecified),23µM*,-8%,16µM*,i,-8%,8.2µM*
Cc1cccn2c(=O)c3cc(C#N)c(=O)n(-c4nnc(SCc5ccc(F)cc5)s4)c3nc12,i,/,?,i,/,?
COc1ccc(/C=C/c2ccc3ccccc3n2)cc1OC,i,/,13µM*,?,/,?
COc1cccc(CN2C(=O)C(C)Oc3ccccc32)c1 (stereo unspecified),i,-8%,-4%,i,3%,-8%
Cc1c2cnn(-c3ccccc3)c(=O)c2c(C)n1CC(=O)NCc1ccc(Cl)cc1,i,/,-19%,i,/,-26%
CCCN(CCC)S(=O)(=O)c1cc(Br)cc2c1N(C(=O)CC)CC2,?,-10%,10µM*,i,-18%,9.2µM*
Cc1cccc(CNc2ccnc(-c3ccccc3CN(C)C)n2)c1,/,/,7.3µM*,/,/,13µM*
O=[N+]([O-])c1cccc(OCCCN2CCC(Cc3ccccc3)CC2)c1,i,?,?,i,?,?
Cc1c(Cl)cccc1NC(=S)N/N=C/c1ccccc1Cl,?,-21%,?,i,-1%,?
CCOc1ccc(NC(=O)c2ccc3c(SCC(=O)O)c4c(nc3c2)CCC4)cc1,i,/,11%,i,/,15%
SMILES,KB-V1 cytotox,HT1080NT lethal,TDP1 cell noCPT,KB-3-1 cytotox,HT1080 IDH1KD tx,DT40 TDP1 CPT
C=CCCCCCCCCC(=O)O,/,/,7%,/,/,-4%
CCc1ccc(CNC(=O)c2ccc3c(Cl)c4c(nc3c2)CCCC4)cc1,i,/,23µM*,i,/,?
Cc1[nH]c2ccccc2c(=O)c1CN1CCCCCC1,?,-1%,-10%,i,20%,8%
c1ccc(-c2nnc(-c3ccco3)n2-c2ccccc2)cc1,18µM*,14%,-26%,i,1%,-1%
CCC1(CC)NC(=O)N(CC(=O)Nc2ccc(OCc3ccccc3)cc2)C1=O,i,-7%,18µM*,i,-1%,?
Cc1ccc2oc(NC3=NC4(CCCC4)C4=C(CCCC4=O)N3)nc2c1,i,/,/,i,/,/
Cc1nc(C)c(C(=O)N/N=C/c2cc(Br)ccc2O)s1,i,?,3.7µM*,i,2.1µM*,4.6µM*
CCc1ccc(NC(=O)Nc2ccsc2C(=O)OC)cc1,i,-5%,-14%,i,-3%,-18%
CCOC(=O)Cc1csc(NC(=O)Nc2cccc(Cl)c2)n1,15µM*,-12%,?,i,?,?
CCCNC(=O)C1(C)CCCN(C(=O)COCc2ccccc2)C1 (stereo unspecified),i,23%,15%,i,15%,5%
Cc1cccc(NS(=O)(=O)c2ccc3c(c2)Cc2cc(S(=O)(=O)Nc4cccc(C)c4C)ccc2-3)c1C,?,-2%,5.2µM*,?,-3%,6.5µM*
COc1ccc(C(C)(C)C)cc1NC(=O)C1CC=CCC1C(=O)O (stereo unspecified),i,1%,15µM*,i,5%,?
COc1ccc(C(=O)NCCCNC(=O)c2cnccn2)cc1Br,i,0%,-7%,i,14%,0%
CCSc1nnc(NC(=O)CSc2nccn2-c2cccc(C)c2C)s1,21µM*,-1%,?,i,-3%,?
CCOC(=O)C1(CC2CC2)CCN(Cc2ccc3cccc(F)c3n2)CC1,?,5%,16µM*,i,-7%,21µM*
Cc1ccc(S(=O)(=O)Nc2ccc(Nc3nccn4c(-c5ccc6ccccc6c5)cnc34)cc2)cc1,12µM*,-24%,?,i,-1%,?
CC(C)(C)n1nnnc1C(C1CC1)N1CCN(C/C=C/c2ccccc2)CC1 (stereo unspecified),i,0%,?,i,6%,-24%

# Source: PubChem BioAssay
